High-throughput results: PubChem BioAssay, National Center for Advancing Translational Sciences (NCATS)
Rows were chosen to be rich in hits. Some 2.4% of all compounds tested hit in one or more screens of this group.
AmpC nodet inh: AmpC beta-lactamase inhibition, detergent-free assay; P00811; AmpC nitrocefin hydrolysis, absorbance 480 nm, no detergent; Potency, µM (titrated, usually from 28.7 µM); 71,000 compounds, 1.8% hits; AID 585
Target sequence (P00811 whole entry, looked up): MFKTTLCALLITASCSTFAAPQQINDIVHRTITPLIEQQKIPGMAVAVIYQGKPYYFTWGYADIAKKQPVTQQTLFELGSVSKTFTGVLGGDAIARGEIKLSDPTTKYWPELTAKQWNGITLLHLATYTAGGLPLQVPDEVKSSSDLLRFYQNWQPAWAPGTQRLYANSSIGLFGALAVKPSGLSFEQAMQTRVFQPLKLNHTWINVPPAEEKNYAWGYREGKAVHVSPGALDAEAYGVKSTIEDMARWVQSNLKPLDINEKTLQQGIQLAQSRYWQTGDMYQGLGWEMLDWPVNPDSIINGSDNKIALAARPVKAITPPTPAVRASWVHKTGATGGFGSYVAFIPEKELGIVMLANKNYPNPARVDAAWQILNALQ
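AmpC, 20 mM phosphate pH 7.0; 15 min cpd preinc, RT; start with nitrocefin (800 uM stock); A480 kinetic read, 20 s intervals, 4 min. No-enzyme wells = negative control.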
Anthrax LT inh: blocks cellular internalization of anthrax lethal toxin; Cells, anthrax lethal toxin internalization, FRET ratio (460/530); Potency, µM (highest dose often 40 µM), hits mostly inhibitors; 70,000 compounds, 0.67% hits; note: nearly all actives have a fitted effect of over 50% in size
Prx2 Sm inh: inhibitors of Schistosoma mansoni peroxiredoxin 2; AID 448; Potency, µM; S. mansoni Prx2 activity coupled to TGR/GSH (TGR is thioredoxin glutathione reductase), NADPH fluorescence loss, qHTS; 65,000 compounds, 0.07% hits
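Prx2 inhibition was measured as reduced NADPH consumption when electrons flowed from NADPH through TGR and glutathione to Prx2 and H2O2. Plates were read kinetically over 8 min; enzyme reagents were held at 4 deg C during dispensing.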
AmpC det inh: blocks E. coli AmpC beta-lactamase in presence of detergent | purified AmpC, nitrocefin hydrolysis with detergent | Potency, µM (series often up to 28.7 µM) | P00811 | 71,000 compounds, 0.09% hits; active = well fitted curve in the direction sought with a large enough effect; inconclusive = small, poorly fitted or top-dose-only effect
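E. coli AmpC (5.3 nM) in 20 mM phosphate pH 7.0 with 0.01% Triton X-100, preincubated 15 min RT with compound; nitrocefin (2 uL of 800 uM stock) hydrolysis followed by 480 nm absorbance every 20 s over 4 min.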
Numbers stand for hits; [ ] = another dose, or the depositor's remark. Unless noted, calls come from the whole dose curve.

Screening O=C(NCc1ccc(F)cc1)c1cc2n(n1)C(C(F)(F)F)CC(C1CC1)N2 (configuration not stated) returned AmpC nodet inh 3.98µM[single pt active], Anthrax LT inh inactive, Prx2 Sm inh inactive and AmpC det inh inactive.
Screening Cc1ccccc1NC(=O)c1ocnc1C returned AmpC nodet inh 4µM[single pt active], Anthrax LT inh inactive, Prx2 Sm inh inactive and AmpC det inh inactive.
`CC1=C(C(=O)OC(C)C)C(c2cccc(F)c2)n2ncnc2N1` (configuration not stated) gave AmpC nodet inh 4µM[single pt active], Anthrax LT inh inconclusive, Prx2 Sm inh inactive and AmpC det inh inactive.
For Cc1cc(NC(=O)CCS(=O)(=O)c2nc(-c3ccccc3)cc(C(F)(F)F)n2)no1 the results were AmpC nodet inh inactive, Anthrax LT inh 7.9µM, Prx2 Sm inh inactive and AmpC det inh inactive.
For C=CCn1c(SCn2nnc3ccccc3c2=O)nc2scc(-c3cccs3)c2c1=O the results were AmpC nodet inh inactive, Anthrax LT inh inactive, Prx2 Sm inh inactive and AmpC det inh inactive.
Cc1cc(=O)oc2cc(OCC#N)ccc12 was read as AmpC nodet inh 4µM[single pt active], Anthrax LT inh inactive, Prx2 Sm inh inactive and AmpC det inh inactive.
Screening NCC(=O)N[C@H](CO)C(=O)O returned AmpC nodet inh inactive[5.75 µM], Anthrax LT inh inactive[8 µM], Prx2 Sm inh inactive and AmpC det inh inactive[5.75 µM].
Screening O=C(c1ccco1)N1CCCC(c2nc(-c3ccc(S(=O)(=O)NCc4ccccc4)cc3)no2)C1 (configuration not stated) returned AmpC nodet inh inactive, Anthrax LT inh 13µM, Prx2 Sm inh inactive and AmpC det inh inactive.
`O=c1cc(-c2ccccc2O)oc2c(O)c(O)ccc12` gave AmpC nodet inh inconclusive, Anthrax LT inh inconclusive, Prx2 Sm inh inconclusive and AmpC det inh inactive.
`COc1ccc(-c2nc3cnc(OC)nc3n(Cc3cccc(OC)c3)c2=O)cc1` gave AmpC nodet inh inactive, Anthrax LT inh inconclusive, Prx2 Sm inh inactive and AmpC det inh inactive.
Screening C[C@]12Cc3cn4c(nc3C=C1CC[C@H]1[C@@H]2CC[C@@]2(C)[C@H]1CC[C@@]2(O)C#N)nc1ccccc14 returned AmpC nodet inh inactive, Anthrax LT inh inconclusive, Prx2 Sm inh inactive and AmpC det inh inactive.
For CN1CCCC2(CCN(C(=O)c3cccn3C)CC2)C1 the results were AmpC nodet inh inactive, Anthrax LT inh inactive, Prx2 Sm inh inactive and AmpC det inh inactive.
For Cc1c(NC(=O)CCCCCN2C(=O)C3C4C=CC(C4)C3C2=O)c(=O)n(-c2ccccc2)n1C (configuration not stated) the results were AmpC nodet inh 2.5µM[single pt active], Anthrax LT inh inactive, Prx2 Sm inh inactive and AmpC det inh inactive.
Screening Nc1c2c(nc3ccccc13)CCC[C@H]2O returned AmpC nodet inh inactive, Anthrax LT inh inactive, Prx2 Sm inh inactive and AmpC det inh inactive.
For O=C(Nc1nc(-c2cccs2)c(-c2ccccc2)s1)c1ccco1 the results were AmpC nodet inh inactive, Anthrax LT inh 13µM, Prx2 Sm inh inactive and AmpC det inh inactive.
`CC(=O)c1ccc(OCC(O)CN2CCN(Cc3ccccc3)CC2)cc1` (configuration not stated) gave AmpC nodet inh 4µM[single pt active], Anthrax LT inh inactive, Prx2 Sm inh inactive and AmpC det inh inactive.
Screening Cn1c([N+](=O)[O-])cnc1CN1CCN(CCO)CC1 returned AmpC nodet inh inactive[5.75 µM], Anthrax LT inh inactive[8 µM], Prx2 Sm inh inactive and AmpC det inh inactive[5.75 µM].
For COc1cccc(-c2ccc3ncnc(NC4CC4)c3c2)c1 the results were AmpC nodet inh inactive, Anthrax LT inh inconclusive, Prx2 Sm inh inactive and AmpC det inh inactive.
CCN1C(=O)c2cccc3cccc1c23 was read as AmpC nodet inh inactive, Anthrax LT inh inconclusive, Prx2 Sm inh 3.94 and AmpC det inh inactive.
Screening COC(=O)c1ccc(-c2nc(-c3ccc(Br)o3)no2)cc1 returned AmpC nodet inh 3.98µM[single pt active], Anthrax LT inh inactive, Prx2 Sm inh inactive and AmpC det inh inactive.
`O=C(O)Cn1c(=O)oc2cc(S(=O)(=O)NC3CCCCC3)ccc21` gave AmpC nodet inh 2.51µM[single pt active], Anthrax LT inh inactive, Prx2 Sm inh inactive and AmpC det inh inactive.
